# This is a sample that favours compounds with a hit; in the whole collection about 19% have one here.
# HT1080-NT tox = kills 2HG-producing HT-1080-NT fibrosarcoma cells; HT-1080-NT fibrosarcoma viability, CellTiter-Glo ATP luminescence, 48 h; Potency, µM (top dose mostly 46.1 µM), without a hit: at the highest dose activity, negative = less viability, actives largely listed as cytotoxic; 360,000 tested, 1.6% active;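 further: NT is the 2HG producing partner of a matched IDH1 knockdown line; potency means the concentration at half of the fitted maximal effect; 0% = DMSO-treated cells and -100% = media-only wells without cells; nearly all actives have a fitted effect of over 55% in size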
#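 Toxicity toward the 2HG-producing NT line was scored as %Activity, normalised to DMSO and no-cell wells, from CellTiter-Glo luminescence after 48 hours' treatment.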
# uPA generation = blocks generation of uPA at the cell surface | cell surface uPA generation assay, qHTS | Potency, µM (series often up to 38.3 µM), for the others: at the top dose activity change, negative = inhibition, hits mostly inhibitors | 330,000 tested, 0.31% active; active means well fitted inhibition curve with a large enough effect; inconclusive means small, poorly fitted or top-dose-only effect; inactive means no such curve, though single readings can be large or run the other way; tested in mouse RAW 264.7 cells; further: potency means the concentration at half of the fitted maximal effect; nearly all actives have a fitted effect of over 55% in size
# IL-1B inflam inh = inflammasome signaling inhibition, IL-1 beta readout. THP-1 LPS/ATP IL-1B secretion, AlphaLISA, 16 h; hits give low values. activity change, % at 57.5 µM. 360,000 tested, 4.7% active. AID 743279; in the data active means activity change below about -50%; inconclusive means mostly about -30% to -49%
#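 Secreted IL-1B measured by AlphaLISA bead assay after 16 h compound exposure of THP-1 cells; compounds (final up to 57.5 uM) added 1 h before LPS (250 ng/mL) and ATP (1.25 mM) stimulation; lower signal means less secretion.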
# TDP1 cell noCPT = qHTS for Inhibitors of human tyrosyl-DNA phosphodiesterase 1 (TDP1): qHTS in cells in absence of CPT | DT40 Tdp1-/- hTDP1 cells, no CPT, ATP luminescence, 48 h | Potency, µM (highest dose often 46.2 µM), for inactives: top-dose activity change, negative = growth inhibition, most hits filed as inhibitors | 420,000 tested, 15% active | AID 686978, 2013; further: potency means the concentration at half of the fitted maximal effect; nearly all actives have a fitted effect of over 55% in size
#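 Luminescent ATP content (CellTiter-Glo) served as the growth readout. Knockout chicken DT40 cells expressing human TDP1 were exposed to compounds without camptothecin for a minimum 48 hr at 37 °C.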
# HT1080 IDH1KD tx = HT-1080 IDH1 knockdown cell toxicity (counter line); HT-1080 IDH1 knockdown viability, ATP luminescence, 48 h; Potency, µM (top dose mostly 46.1 µM), for inactives: top-dose activity, negative = toxicity, most hits filed as cytotoxic; 360,000 tested, 2% active; AID 686971;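 further: potency means the concentration at half of the fitted maximal effect; 0% = DMSO wells and -100% = cell-free medium wells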
#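 IDH1KD HT-1080 cells, 750/well, RPMI + 5% FBS; compound pinned after 2 h settling; 48 h, 37 °C; CellTiter-Glo luminescence; % activity normalised to DMSO and no-cell wells; curves fitted, classed by r2 and efficacy.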
# TDP1 cell CPT = DT40-hTDP1 cell growth loss with CPT. chicken DT40 Tdp1-/-;hTDP1 cells + 20 nM CPT, ATP luminescence, 48 h. Potency, µM (highest dose often 46.2 µM), inactives show at the top dose activity change, negative = growth inhibition, hits mostly inhibitors. 420,000 tested, 12% active; further: potency means the concentration at half of the fitted maximal effect; nearly all actives have a fitted effect of over 55% in size
#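 Chicken DT40 Tdp1-/- cells stably complemented with human TDP1 were seeded at 400 cells/well in medium containing 20 nM camptothecin, exposed to pin-transferred compounds, and grown at 37 °C for at least 48 hr. Viability was read as ATP luminescence.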
# * marks the source's active call; other numbers are inactive results; ? = inconclusive; · = not tested or not shown; [ ] = dose if it differs, or a comment. Unless noted, the call rests on the fitted dose curve; in most records, active means well fitted curve in the direction sought with a large enough effect; inconclusive means small, poorly fitted or top-dose-only effect, or another doubt; inactive means no such curve, though single readings can be large; an effect the other way counts as inactive or inconclusive. Unless noted, on the % scale 0 is the no-effect control and ±100 the full control effect.
SMILES,HT1080-NT tox,uPA generation,IL-1B inflam inh,TDP1 cell noCPT,HT1080 IDH1KD tx,TDP1 cell CPT
CCOC(=O)C1CCCN(C(=O)Cn2ncn3c(cc4sc(CC)cc43)c2=O)C1 (stereo not given),·,·,·,?,·,21µM*
CC(Sc1nnc(Nc2ccccc2)s1)C(=O)Nc1nc(-c2ccccc2)cs1 (stereo not given),?,3%,-14,?,?,?
CCC(C)(C)NC(=O)C(c1ccc(OC)cc1)N(C(=O)CCC(=O)Nc1cc(C)on1)c1ccc2c(c1)OCO2 (stereo not given),-8%,-2%,-7,?,-18%,?
CN(CC(=O)Nc1ccc(Cl)c(Cl)c1)C(=O)C12CC3CC(CC(C3)C1)C2,0%,-14%,-54*,?,-27%,?
CN=C1c2cc3cc(OC)ccc3n2CCN1Cc1ccccc1,16µM*,-11%,-91*,2.9µM*,23µM*,3.3µM*
O=C(NC1CCCCCC1)c1c(F)c(F)c(F)c(F)c1F,5%,-1%,-91*,-14%,7%,0%
Cc1ccc(NS(=O)(=O)c2cc3c4c(c2)CC(=O)N4CCC3)cc1C,-8%,-1%,42,-5%,-1%,13µM*
COCc1ccc(CN2CCCC(C(=O)Nc3ccc(-c4cscn4)cc3)C2)o1 (stereo not given),6%,0%,13,-9%,2%,-4%
CCCCN(CC)CCCNC(=S)Nc1ccc2nc(N3CCN(CC)CC3)cc(C)c2c1,16µM*,0%,?,16µM*,?,?
COc1ccc(-c2csc(NC(=O)Cc3cc(OC)c(OC)c(OC)c3)n2)cc1OC,-11%,-8%,?,18µM*,?,21µM*
Cc1cc(NC(=O)CN2C(=O)CSc3ccc(S(=O)(=O)N(C)C)cc32)ccc1Br,·,·,·,21µM*,·,?
O=C(Nc1ccc2c(c1)OCCO2)C(CCc1ccccc1)N(Cc1ccccc1)Cc1ccccc1 (stereo not given),7%,·,4,?,-5%,?
Clc1cccc(C2CCN(Cc3nc(CC4CC4)no3)C2)c1 (stereo not given),22%,0%,-5,-15%,15%,-11%
OCCC1CN(CC2CC2)CCN1Cc1ccc(F)c(F)c1 (stereo not given),6%,1%,5,-17%,2%,10%
CCCCN=C1NN=C(c2ccc3c(c2)OCCO3)CS1,-19%,-11%,-63*,-25%,-14%,-28%
COCCSc1nnc(NC(=O)CCS(=O)(=O)c2ccccc2)s1,?,-3%,-103*,13µM*,23µM*,7.3µM*
CCC(=O)NC(c1ccccc1)c1c(O)ccc2ccccc12 (stereo not given),19%,5%,-7,1%,21%,-17%
Clc1ccc2c(c1)-c1nnc(Br)n1-c1ccccc1S2,-27%,10%,-55*,?,-20%,?
COc1ccc(Oc2c(Cl)cnn(-c3ccc(F)cc3)c2=O)cc1,?,5%,-112*,?,?,?
CCCc1cc(=O)[nH]c(Nc2ccc(N3CCCCC3)cc2)n1,-1%,-2%,-3,?,-6%,?
CC(C)c1ccc(NC(=O)C2CCCN(S(=O)(=O)c3cccc4nsnc34)C2)cc1 (stereo not given),·,·,·,10µM*,·,4.6µM*
CC(C)C[C@@H](CN)NC(=O)c1nc[nH]c1C(=O)N[C@@H](C)C(=O)CNC[C@H](C)NC(=O)c1nc[nH]c1C(=O)N[C@@H](CC(=O)O)C(=O)O,15%,12%,39,-6%,0%,0%
O=C(Nc1ccc2nc(SCC(=O)N3CCOCC3)sc2c1)c1ccc(F)cc1,·,·,·,12µM*,·,16µM*
COc1cccc(NC(=O)Cn2c(=O)n(CC(=O)NCc3ccc(C)cc3)c(=O)c3sccc32)c1,·,·,·,-25%,·,?
Cc1sc2ccccc2[n+]1CCC[n+]1c(C)sc2ccccc21,·,·,·,1.8µM*,·,2µM*
SMILES,HT1080-NT tox,uPA generation,IL-1B inflam inh,TDP1 cell noCPT,HT1080 IDH1KD tx,TDP1 cell CPT
COc1cnc(-c2ccccn2)nc1Oc1c(C)cccc1C,-7%,11%,41,3.3µM*,?,3.3µM*
CCN(CC)CCCN(C(=O)c1ccco1)c1nc(-c2ccc(C)cc2)cs1,?,-8%,-85*,?,?,18µM*
CCOc1cc(CN2CCN(S(=O)(=O)c3ccc(C)cc3)CC2)ccc1OC,·,·,·,16µM*,·,?
CCCOc1cc(C)c(Cl)cc1S(=O)(=O)N(CC)CC,3%,6%,-18,?,0%,18µM*
O=C(O)/C=C\C(=O)Nc1ccc(N2CCN(c3ccc(Cl)c(Cl)c3)CC2)cc1,-18%,1%,-71*,?,-4%,?
CCOC(=O)C1C(=O)C=C(Nc2ccccc2F)CC1c1ccccc1 (stereo not given),19%,-7%,3,?,-2%,-11%
O=C1NC(c2ccco2)Nc2sc3c(c21)CCN(Cc1ccccc1)C3 (stereo not given),-8%,-7%,14,16µM*,-2%,23µM*
C=CCN1CCN(C(CCC)c2nnnn2Cc2ccco2)CC1 (stereo not given),-4%,1%,-11,-10%,-18%,3%
CC1(C)CC(=O)C=C(c2ccc(-c3cnn(Cc4ccccc4)c3)cc2)C1=O,2%,·,?,?,?,?
O=C(Nc1ccc2ccccc2c1)c1ccc(Cl)cc1,-2%,10µM*,-24,-4%,-2%,-9%
O=C(COc1ccccc1[N+](=O)[O-])NCC1(N2CCOCC2)CCCCC1,10%,1%,-26,21µM*,16%,?
COc1ccc(C2C(Oc3ccccc3C)C(=O)N2Cc2ccc(F)cc2)cc1OC (stereo not given),-16%,0%,?,?,0%,?
COc1ccc(N2CC(C(=O)Nc3ccccc3C(=O)NCc3ccco3)CC2=O)cc1 (stereo not given),0%,-1%,-5,-9%,-1%,-24%

# From PubChem
